Results as given in PubChem BioAssay (EPA / NIEHS).
Records with an inconclusive call do not appear. The source made the active and inactive calls. The calls were made as follows, unless noted: active = hit-call score of the fitted dose curve at least 0.9, where 1 is the maximum; inconclusive = response in the unintended direction; inactive = score below 0.9.

Tests used:
[1] = biological target: Estrogen receptor (Homo sapiens) (UniProt P03372); assay: OT_ERa_GFPERaERE_0480: Odyssey Thera (OT) 8-hour HeLa Transcription Induction Assay for Estrogen Receptor (AID 2283381; active = hit-call score of the fitted dose curve at least 0.9, where 1 is the maximum; inactive = score below 0.9)
Estrogen receptor (Homo sapiens), sequence (P03372 whole entry, looked up): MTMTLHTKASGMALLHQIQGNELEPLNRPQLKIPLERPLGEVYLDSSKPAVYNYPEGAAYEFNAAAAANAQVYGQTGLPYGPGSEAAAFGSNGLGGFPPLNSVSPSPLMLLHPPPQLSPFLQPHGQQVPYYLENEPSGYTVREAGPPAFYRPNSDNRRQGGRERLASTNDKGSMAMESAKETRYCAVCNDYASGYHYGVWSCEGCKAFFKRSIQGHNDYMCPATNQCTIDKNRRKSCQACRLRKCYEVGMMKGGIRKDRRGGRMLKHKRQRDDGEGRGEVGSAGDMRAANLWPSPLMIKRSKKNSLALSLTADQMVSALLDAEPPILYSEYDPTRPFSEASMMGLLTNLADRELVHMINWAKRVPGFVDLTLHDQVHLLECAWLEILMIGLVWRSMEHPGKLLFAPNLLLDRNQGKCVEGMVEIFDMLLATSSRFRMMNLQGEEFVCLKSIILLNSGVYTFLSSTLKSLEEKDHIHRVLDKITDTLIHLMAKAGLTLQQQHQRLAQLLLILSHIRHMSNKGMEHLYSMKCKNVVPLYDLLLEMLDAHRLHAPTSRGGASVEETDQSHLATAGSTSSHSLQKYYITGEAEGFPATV
In short: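 HeLa cells dosed with compound and imaged by fluorescence microscopy at 8 h; GFP induction from an ERE reporter quantified by high-content image analysis and fitted as gain of signal against DMSO baseline.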

[2] = biological target: Retinoic acid receptor RXR-alpha (Homo sapiens) (UniProt P19793); assay: OT_NURR1_NURR1RXRa_0480: Odyssey Thera (OT) 8-hour HEK293T Protein Complementation Assay for Nurr1/retinoid X receptor (RXR) (AID 2283385)
Retinoic acid receptor RXR-alpha (Homo sapiens), sequence (P19793 whole entry, looked up, the tested form may be a part): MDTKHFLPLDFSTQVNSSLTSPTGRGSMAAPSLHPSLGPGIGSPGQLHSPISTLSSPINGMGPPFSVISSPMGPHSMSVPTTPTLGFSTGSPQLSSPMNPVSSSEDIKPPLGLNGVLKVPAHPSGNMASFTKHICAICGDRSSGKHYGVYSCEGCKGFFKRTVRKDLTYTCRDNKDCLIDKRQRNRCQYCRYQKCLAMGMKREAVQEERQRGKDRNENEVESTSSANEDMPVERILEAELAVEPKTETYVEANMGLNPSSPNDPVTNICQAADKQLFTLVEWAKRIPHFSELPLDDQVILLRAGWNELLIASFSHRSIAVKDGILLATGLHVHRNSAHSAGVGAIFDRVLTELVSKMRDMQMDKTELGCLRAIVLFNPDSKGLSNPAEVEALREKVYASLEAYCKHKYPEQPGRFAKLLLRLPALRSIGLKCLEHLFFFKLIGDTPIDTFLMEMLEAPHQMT
In short: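 HEK293T cells expressing Nurr1 and RXRα fused to reporter fragments were dosed with compound for 8 hours. Complex formation was read as fluorescence intensity and analysed as gain of signal against DMSO as baseline.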

[3] = biological target: Retinoic acid receptor RXR-alpha (Homo sapiens) (UniProt P19793); assay: OT_NURR1_NURR1RXRa_1440: Odyssey Thera (OT) 24-hour HEK293T Protein Complementation Assay for Nurr1/retinoid X receptor (RXR) (AID 2283386)
In short: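 HEK293T cells were dosed with compound and read 24 h later by fluorescence intensity in a protein-fragment complementation format, where Nurr1–RXRα interaction reconstitutes a split reporter. Activity was fitted as gain of signal relative to DMSO baseline.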

[4] = biological target: Peroxisome proliferator-activated receptor gamma (Homo sapiens) (UniProt P37231); assay: OT_PPARg_PPARgSRC1_0480: Odyssey Thera (OT) 8-hour Protein-Complementation Assay for Peroxisome Proliferator-activated Receptor Gamma / SRC-1 Co-activator (AID 2283387);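 also: nuclear to cytoplasmic split Venus YFP fluorescence ratio reporting PPARg SRC-1 interaction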
Peroxisome proliferator-activated receptor gamma (Homo sapiens), sequence (P37231 whole entry, looked up, the tested form may be a part): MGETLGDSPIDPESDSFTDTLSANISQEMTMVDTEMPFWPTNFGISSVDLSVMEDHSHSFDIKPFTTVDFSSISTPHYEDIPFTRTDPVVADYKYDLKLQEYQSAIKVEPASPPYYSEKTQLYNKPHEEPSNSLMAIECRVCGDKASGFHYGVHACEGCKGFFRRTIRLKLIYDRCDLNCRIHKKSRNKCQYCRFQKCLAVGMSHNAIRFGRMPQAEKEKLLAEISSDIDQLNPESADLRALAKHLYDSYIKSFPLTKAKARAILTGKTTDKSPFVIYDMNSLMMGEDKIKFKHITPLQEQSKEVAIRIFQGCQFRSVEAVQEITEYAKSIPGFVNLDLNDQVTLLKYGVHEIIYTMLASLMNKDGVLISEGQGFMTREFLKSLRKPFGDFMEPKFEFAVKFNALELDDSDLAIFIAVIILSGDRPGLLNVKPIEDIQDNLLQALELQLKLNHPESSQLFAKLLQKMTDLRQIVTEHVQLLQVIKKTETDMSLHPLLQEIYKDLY
In short: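 Split-YFP (IFP1/IFP2) PPARg/SRC-1 reporter, HEK293T, 37 °C, 5% CO2; 8 h compound; formaldehyde fix + Draq5; high-content imaging, N/C ratio, ≥350 cells/image, positive direction vs DMSO.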

[5] = biological target: Peroxisome proliferator-activated receptor gamma (Homo sapiens) (UniProt P37231); assay: OT_PPARg_PPARgSRC1_1440: Odyssey Thera (OT) 24-hour Protein-Complementation Assay for Peroxisome Proliferator-activated Receptor Gamma/ SRC-1 Co-activator (AID 2283388);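 also: nuclear to cytoplasmic ratio of reconstituted Venus YFP fluorescence in fixed imaged cells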
In short: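 Protein-fragment complementation between PPARg and coactivator SRC-1 was measured by fluorescence imaging in transiently transfected HEK293T cells after 24 h treatment. Signal was quantified as N/C ratio in the 488 nm channel, with DMSO as negative control.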

[6] = ATG_XTT_Cytotoxicity: Cytotoxicity Assessment in the Attagene TRANS-FACTORIAL HepG2 Assay (AID 2283584)
In short: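 Cells: human HepG2, transiently transfected with MRTU reporter constructs. Exposure 24 h. Readout: XTT, cell number. Baseline/neg ctrl DMSO; loss-of-signal scored.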

[7] = biological target: Estrogen receptor (Homo sapiens) (UniProt P03372); assay: OT_ERa_GFPERaERE_0120: Odyssey Thera (OT) 2-hour HeLa Transcription Induction Assay for Estrogen Receptor (AID 2283382)
In short: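 HeLa cells were dosed with test chemical and read 2 hours later for GFP-ERα/ERE-linked fluorescent protein induction by fluorescence microscopy. Gain-of-signal was fitted relative to DMSO baseline, quantified by high content image analysis.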

[8] = biological target: Bile acid receptor (Homo sapiens) (UniProt Q96RI1); assay: OT_FXR_FXRSRC1_1440: Odyssey Thera (OT) 24-hour HEK293T Protein-Complementation Assay for Farnesoid X receptor/SRC-1 Co-activator (AID 2283384)
Bile acid receptor (Homo sapiens), sequence (Q96RI1 whole entry, looked up, the tested form may be a part): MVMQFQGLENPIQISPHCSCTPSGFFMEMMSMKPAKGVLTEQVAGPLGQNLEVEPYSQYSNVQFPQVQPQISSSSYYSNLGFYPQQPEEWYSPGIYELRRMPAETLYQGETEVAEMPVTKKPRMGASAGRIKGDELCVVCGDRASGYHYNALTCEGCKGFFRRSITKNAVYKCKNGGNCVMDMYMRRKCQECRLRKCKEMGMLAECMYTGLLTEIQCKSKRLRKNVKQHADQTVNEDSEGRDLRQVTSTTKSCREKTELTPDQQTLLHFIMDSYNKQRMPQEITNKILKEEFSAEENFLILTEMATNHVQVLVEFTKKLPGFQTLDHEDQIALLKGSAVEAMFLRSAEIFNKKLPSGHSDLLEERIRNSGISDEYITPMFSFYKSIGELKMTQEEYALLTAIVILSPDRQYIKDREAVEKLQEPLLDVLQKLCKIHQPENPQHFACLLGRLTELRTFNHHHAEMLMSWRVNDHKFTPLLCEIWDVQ
In short: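 HEK293T cells were dosed with compound and read 24 h later by fluorescence intensity from protein-fragment complementation reporting FXR/SRC-1 co-activator interaction. Gain of signal was fitted relative to DMSO negative control as baseline.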

[9] = biological target: Bile acid receptor (Homo sapiens) (UniProt Q96RI1); assay: OT_FXR_FXRSRC1_0480: Odyssey Thera (OT) 8-hour HEK293T Protein-Complementation Assay for Farnesoid X receptor/SRC-1 Co-activator (AID 2283383)
In short: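 HEK293T cells expressing FXR and SRC-1 fused to reporter fragments were dosed with compound for 8 h; fluorescence from the reconstituted reporter marked co-activator recruitment. Gain of signal was fitted against the DMSO baseline.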

[10] = CEETOX_H295R_11DCORT: CeeTox H295R High-throughput Steroidogenesis Assay for 11-Deoxycortisol (11DCORT) (AID 2283432; active = hit-call score of the fitted dose curve at least 0.9, where 1 is the maximum; inactive = score below 0.9;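 as to AC50: 11-deoxycortisol secreted into the medium measured by LC-MS/MS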); settings: actives raise or lower the signal
In short: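 Steroidogenesis in human H295R cells: 48 h chemical exposure after forskolin priming, 11-deoxycortisol measured by LC-MS/MS.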

[11] = CEETOX_H295R_OHPREG: CeeTox H295R High-throughput Steroidogenesis Assay for OH-Pregnenolone (OHPREG) (AID 2283434; active = hit-call score of the fitted dose curve at least 0.9, where 1 is the maximum; inactive = score below 0.9); settings: actives raise or lower the signal
In short: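 H295R cells pre-stimulated 48 h with 10 uM forskolin, then exposed 48 h to chemical in 0.1% DMSO. 17alpha-hydroxypregnenolone in medium quantified by MTBE extraction and HPLC-MS/MS; bidirectional fit versus DMSO, viability checked by MTT.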

[12] = CEETOX_H295R_OHPROG: CeeTox H295R High-throughput Steroidogenesis Assay for OH-Progesterone (OHPROG) (AID 2283435; active = hit-call score of the fitted dose curve at least 0.9, where 1 is the maximum; inactive = score below 0.9); settings: actives raise or lower the signal
In short: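 H295R human adrenal cells were prestimulated 48 h with 10 uM forskolin, then exposed 48 h to test chemical (0.1% DMSO final). 17alpha-hydroxyprogesterone in medium was measured by HPLC-MS/MS after MTBE extraction; bidirectional fitting vs DMSO.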

[13] = CEETOX_H295R_CORTIC: CeeTox H295R High-throughput Steroidogenesis Assay for Corticosterone (CORTIC) (AID 2283437; active = hit-call score of the fitted dose curve at least 0.9, where 1 is the maximum; inactive = score below 0.9;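 also: corticosterone secreted into medium quantified by mass spectrometry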); settings: actives raise or lower the signal
In short: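 H295R adrenal cells prestimulated 48 hours with 10 uM forskolin, then exposed 48 hours to chemical in 0.1% DMSO. Corticosterone in medium measured by HPLC-MS/MS after MTBE extraction; MTT viability in the same wells; bidirectional fit versus DMSO.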

[14] = CEETOX_H295R_CORTISOL: CeeTox H295R High-throughput Steroidogenesis Assay for Cortisol (AID 2283438; active = hit-call score of the fitted dose curve at least 0.9, where 1 is the maximum; inactive = score below 0.9;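 also: cortisol secreted into medium quantified by LC-MS/MS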); settings: actives raise or lower the signal
In short: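 H295R human adrenal cells were prestimulated 48 h with 10 uM forskolin, then exposed 48 h to test chemical (0.1% DMSO final). Medium cortisol was quantified by HPLC-MS/MS after MTBE extraction; bidirectional fitting relative to DMSO baseline.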

[15] = CEETOX_H295R_DOC: CeeTox H295R High-throughput Steroidogenesis Assay for DOC (AID 2283439; active = hit-call score of the fitted dose curve at least 0.9, where 1 is the maximum; inactive = score below 0.9); settings: actives raise or lower the signal
In short: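 H295R adrenal cells prestimulated 48 h with 10 uM forskolin, then exposed 48 h to test chemical (0.1% DMSO final). Medium 11-deoxycorticosterone extracted with MTBE, quantified by HPLC-MS/MS; bidirectional fit versus DMSO baseline; MTT viability in same wells.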

[16] = CEETOX_H295R_ESTRADIOL: CeeTox H295R High-throughput Steroidogenesis Assay for Estradiol (AID 2283440; active = hit-call score of the fitted dose curve at least 0.9, where 1 is the maximum; inactive = score below 0.9;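 also: estradiol secreted into medium quantified by LC-MS/MS after dansyl derivatisation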); settings: actives raise or lower the signal
In short: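 Estradiol secreted into the medium was measured by tandem mass spectrometry after liquid-liquid extraction and dansylation. Human H295R cells had been forskolin-primed (10 uM, 48 h) before a 48 h chemical exposure with 0.1% DMSO.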

[17] = CEETOX_H295R_ESTRONE: CeeTox H295R High-throughput Steroidogenesis Assay for Estrone (AID 2283441; active = hit-call score of the fitted dose curve at least 0.9, where 1 is the maximum; inactive = score below 0.9;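 also: estrone secreted into medium measured by LC-MS/MS after dansyl derivatization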); settings: actives raise or lower the signal
In short: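 H295R cells; 48 h forskolin (10 uM) prestimulation; 48 h compound exposure, 0.1% DMSO final. Medium estrone: MTBE extraction, dansyl derivatization, HPLC-MS/MS. Bidirectional fit vs DMSO.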

[18] = CEETOX_H295R_PROG: CeeTox H295R High-throughput Steroidogenesis Assay for Progesterone (PROG) (AID 2283442; active = hit-call score of the fitted dose curve at least 0.9, where 1 is the maximum; inactive = score below 0.9;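 as to AC50: human H295R adrenal cells primed with 10 µM forskolin before dosing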); settings: actives raise or lower the signal
In short: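 Steps: seed H295R cells and let them adhere overnight; prime 48 h with 10 uM forskolin; dose with compound in DMSO at 0.1% final for 48 h; extract medium steroids with MTBE; measure progesterone by LC-MS/MS. MTT viability was run in the same wells.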

[19] = CEETOX_H295R_ANDR: CeeTox H295R High-throughput Steroidogenesis Assay for Androstenedione (ANDR) (AID 2283436; active = hit-call score of the fitted dose curve at least 0.9, where 1 is the maximum; inactive = score below 0.9); settings: actives raise or lower the signal
In short: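 H295R cells, following OECD 456 with minor changes, exposed to chemicals for 48 h. Androstenedione in the medium was quantified by HPLC-MS/MS after MTBE extraction. Fitting was bidirectional versus DMSO; chemicals were diluted until MTT viability was ≥70%.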

[20] = CEETOX_H295R_TESTO: CeeTox H295R High-throughput Steroidogenesis Assay for Testosterone (TESTO) (AID 2283457; active = hit-call score of the fitted dose curve at least 0.9, where 1 is the maximum; inactive = score below 0.9;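 as to AC50: cells exposed to chemicals for 48 h before medium collection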); settings: actives raise or lower the signal
In short: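 H295R, passage ≤10, 48 h dosing; media extracted with MTBE → HPLC-MS/MS for testosterone; 7-pt standard curve sets LLOQ/ULOQ; bidirectional fit vs DMSO; MTT viability same wells.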

Measured: AC50

OC[C@@H](O)[C@@H](O)[C@H](O)[C@@H](O)CO
inactive: [1] | [2] | [3] | [4] | [5] | [6]

Cc1ccc(S(=O)(=O)NCl)cc1
inactive: [1] | [7] | [3] | [4] | [5] | [6]

CN(C)Cc1ccccc1O
inactive: [1] | [7] | [8] | [3] | [5] | [6]

COC(=O)C1CCC(C(=O)OC)CC1 (centres undefined)
inactive: [1] | [7] | [9] | [8] | [2] | [5] | [6]

Cc1cc(C)cc(O)c1
inactive: [1] | [7] | [3] | [4] | [5] | [6]

CCCCCCC(C)OC(=O)CCCCC(=O)OC(C)CCCCCC (centres undefined)
inactive: [1] | [7] | [9] | [8] | [2] | [3] | [4] | [5] | [6]

CC(Cc1ccc(O)c(O)c1)C(C)Cc1ccc(O)c(O)c1 (centres undefined)
active: [1] 11.9 µM | [7] 1.47 µM | [10] 79.6 µM | [12] 4.19 µM | [13] 12.7 µM | [14] 78.3 µM | [15] 11.7 µM | [18] 13.9 µM
inactive: [3] | [5] | [11] | [16] | [17] | [6]

O=S(=O)(O)c1ccc2ccccc2c1
inactive: [1] | [7] | [9] | [8] | [2] | [3] | [4] | [5] | [6]

CCc1c(Br)c(Br)c(Br)c(Br)c1Br
inactive: [6]

CCCCOCCOCCOC(=O)CCCCC(=O)OCCOCCOCCCC
inactive: [6]

Cc1cccc(N(C)C)c1
inactive: [10] | [11] | [12] | [19] | [13] | [14] | [15] | [16] | [17] | [18] | [20] | [6]

Nc1cc(Cl)c(N)c(Cl)c1
inactive: [6]

C=CC/C=C/C/C=C/C/C=C/C
inactive: [6]

CC(C)c1ccccc1N
inactive: [6]

Nc1ccc([N+](=O)[O-])cc1O
inactive: [6]

CCCCCCCOC(=O)c1ccccc1C(=O)OCCCCCCC
inactive: [6]

CCCCCCS
inactive: [10] | [11] | [12] | [19] | [13] | [14] | [15] | [16] | [17] | [18] | [20] | [6]

O[Si](c1ccccc1)(c1ccccc1)c1ccccc1
inactive: [6]

Nc1ccc(Oc2cccc(Oc3ccc(N)cc3)c2)cc1
inactive: [10] | [11] | [15] | [16] | [17] | [6]
active: [12] 2.87 µM | [13] 2.84 µM | [14] 3.6 µM | [18] 3.9 µM

COC(OC(C)=O)c1ccccc1 (centres undefined)
inactive: [6]

CCCCNc1ccccc1
inactive: [6]

CCCCCCCCCCCCCCCC[N+](C)(C)Cc1ccccc1
inactive: [6]

CC(C)=CCCC(C)CCOC(=O)C(C)C (centres undefined)
inactive: [6]

CC/C=C\CCOC(=O)c1ccccc1
inactive: [6]

CC(C)(C)c1ccc(OC2CCCCC2O)cc1 (centres undefined)
inactive: [6]

CS(C)(=O)=O
inactive: [6]

CCCCCC=O
inactive: [6]

CC(=O)Nc1ccc(N=Nc2cc(C)ccc2O)cc1
inactive: [11] | [14] | [15] | [16] | [17] | [6]
active: [10] 33.7 µM | [12] 16 µM | [19] 25 µM | [13] 25 µM | [18] 20.9 µM | [20] 31.5 µM

CCN(CC)c1ccc2c(C)cc(=O)oc2c1
inactive: [6]

CO[Si](OC)(c1ccccc1)c1ccccc1
inactive: [6]

O=C(C=Cc1ccccc1)OCC=Cc1ccccc1
inactive: [6]

c1ccc(-c2ccccc2-c2ccccc2)cc1
inactive: [6]
